In article PMC5540273 (PLoS ONE, 2017):

Legend:
Conditions in all cases: concentration: 1 μM, replicates: in singlicate; n = 1
ERK1 = tested on: T1, ERK1
T1 construct: gene MAPK3

ERK2 = tested on: T2, ERK2
T2 construct: gene MAPK1

ERK3 = tested on: T3, ERK3
T3 construct: gene MAPK6

ERK4 = tested on: T4, ERK4
T4 construct: gene MAPK4

ERK5 = tested on: T5, ERK5
T5 construct: gene MAPK7

ERK8 = tested on: T6, ERK8
T6 construct: gene MAPK15

ERN1 = tested on: ERN1
FAK = tested on: T7, FAK
T7 construct: gene PTK2

FER = tested on: FER
FES = tested on: FES
FGFR1 = tested on: FGFR1
FGFR2 = tested on: FGFR2
FGFR3 = tested on: FGFR3
FGFR4 = tested on: FGFR4
FGR = tested on: FGR
FLT1 = tested on: FLT1
FLT3-autoinhibited = tested on: FLT3-autoinhibited
FLT3 = tested on: FLT3
FLT4 = tested on: FLT4
FRK = tested on: FRK
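Note: KINOMEscan kinase panel screen.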

Row | Structure (SMILES) | %Inh (ERK1) | %Inh (ERK2) | %Inh (ERK3) | %Inh (ERK4) | %Inh (ERK5) | %Inh (ERK8) | %Inh (ERN1) | %Inh (FAK) | %Inh (FER) | %Inh (FES) | %Inh (FGFR1) | %Inh (FGFR2) | %Inh (FGFR3) | %Inh (FGFR4) | %Inh (FGR) | %Inh (FLT1) | %Inh (FLT3-autoinhibited) | %Inh (FLT3) | %Inh (FLT4) | %Inh (FRK)
1 | Cn1cc(-c2ccc3c(c2)CCN3C(=O)Cc2cc(F)cc(C(F)(F)F)c2)c2c(N)ncnc21 [GSK2635225] | 15% | 0% | 0% | 24% | 0% | 8% | 6% | 11% | 34% | 0% | 26% | 0% | 11% | 33% | 35% | 39% | 13% | 90% | 30% | 18%
2 | COc1cccc(CC(=O)N2CCc3cc(-c4cn(C)c5ncnc(N)c45)ccc32)c1 [GSK2608899] | 6% | 13% | 0% | 12% | 0% | 17% | 19% | 8% | 17% | 0% | 22% | 0% | 0% | 0% | 15% | 59% | 0% | 66% | 0% | 0%
3 | c1ccc(Oc2ccc(Nc3ccnc4cc(-c5ccc(CN6CCCCC6)o5)ccc34)cc2)nc1 [GW567143] | 13% | 0% | 0% | 0% | 0% | 0% | 26% | 0% | 4% | 0% | 9% | 0% | 1% | 1% | 65% | 20% | 67% | 98.4% | 23% | 33%
4 | CN(C)c1ncnc2nc[nH]c12 [SKF-31736] | 0% | 0% | 0% | 0% | 0% | 14% | 48% | 0% | 0% | 0% | 0% | 0% | 0% | 0% | 0% | 0% | 0% | 0% | 0% | 0%
5 | Fc1cc(Cl)ccc1Nc1ccnc2cc(-c3ccc(CN4CCSCC4)o3)ccc12 [GW560106] | 17% | 0% | 0% | 0% | 0% | 0% | 6% | 0% | 37% | 0% | 47% | 34% | 11% | 19% | 90.8% | 87% | 0% | 72% | 91.6% | 86%
6 | CN(C)CCOc1ccc(-c2cc(-c3ccc(Cl)c(O)c3)c(-c3ccncc3)[nH]2)cc1.Cl.Cl [SB-684387] | 0% | 0% | 0% | 40% | 13% | 7% | 39% | 0% | 10% | 10% | 0% | 1% | 30% | 15% | 73% | 0% | 17% | 0% | 1% | 82%
7 | Cc1ccc(NC(=O)c2cccc(N3CCCCC3)c2)cc1-c1ccc(C(=O)NCC2CC2)cc1 [GSK1917008] | 2% | 0% | 100% | 23% | 0% | 51% | 17% | 15% | 16% | 21% | 21% | 20% | 21% | 18% | 24% | 34% | 20% | 0% | 13% | 49%
8 | COC(=O)Nc1nc2ccc(Oc3ccc(CC(=O)Nc4cc(C(F)(F)F)ccc4F)cc3)cc2[nH]1 [GW680903] | 0% | 0% | 0% | 7% | 0% | 0% | 0% | 0% | 0% | 0% | 0% | 6% | 8% | 4% | 10% | 93% | 20% | 99.3% | 72% | 19%
9 | COc1ccc(C)c(Nc2ccnc(Nc3ccc(-c4cnc[nH]4)cc3)n2)c1.Cl [GW784041] | 0% | 9% | 16% | 0% | 0% | 4% | 0% | 0% | 2% | 2% | 23% | 4% | 48% | 100% | 86% | 14% | 0% | 15% | 10% | 69%
10 | Cc1ccc(NC(=O)c2ccc(Cl)c(Cl)c2)cc1-c1ccc(C(=O)Nc2ccncc2)cc1 [GSK1398460] | 5% | 2% | 0% | 13% | 0% | 0% | 0% | 0% | 34% | 0% | 0% | 0% | 14% | 6% | 26% | 70% | 14% | 5% | 57% | 82%
